Tests used:
[1] = biological target: Protein max (UniProt P61244); experiment: cross-link between two proteins; cross-linking mass spectrometry; other
[2] = biological target: Histone H2B type 1-J (UniProt P06899); experiment: cross-link between two proteins; cross-linking mass spectrometry
[3] = biological target: Histone H3.1 (UniProt P68431); experiment: as above
[4] = biological target: Histone H4 (UniProt P62805); experiment: as above

Myc proto-oncogene protein, P01106, sequence (P01106 whole entry): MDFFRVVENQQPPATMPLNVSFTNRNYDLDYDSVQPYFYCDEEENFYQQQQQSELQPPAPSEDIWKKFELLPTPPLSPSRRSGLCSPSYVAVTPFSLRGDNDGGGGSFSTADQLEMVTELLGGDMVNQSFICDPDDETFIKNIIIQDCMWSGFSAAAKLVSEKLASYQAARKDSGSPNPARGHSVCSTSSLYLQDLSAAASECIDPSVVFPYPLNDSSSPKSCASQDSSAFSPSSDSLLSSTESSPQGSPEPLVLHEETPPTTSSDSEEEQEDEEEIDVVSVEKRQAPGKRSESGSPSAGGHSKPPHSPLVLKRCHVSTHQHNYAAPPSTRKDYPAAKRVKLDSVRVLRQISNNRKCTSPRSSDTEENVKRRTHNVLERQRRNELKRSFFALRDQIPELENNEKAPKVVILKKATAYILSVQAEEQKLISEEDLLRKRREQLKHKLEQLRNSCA
Protein max, sequence (P61244 whole entry): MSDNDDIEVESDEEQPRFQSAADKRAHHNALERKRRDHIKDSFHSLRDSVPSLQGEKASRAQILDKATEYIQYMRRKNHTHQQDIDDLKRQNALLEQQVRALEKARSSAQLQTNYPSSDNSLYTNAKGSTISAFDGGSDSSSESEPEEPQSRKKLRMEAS

| Substance | listed as a hit [1] | listed as a hit [2] | listed as a hit [3] | listed as a hit [4] |
| --- | --- | --- | --- | --- |
| Myc proto-oncogene protein, P01106 | yes |  |  |  |
| Histone H2A type 1-B/E, P04908 |  | yes | yes | yes |
| Histone H2B type 1-J, P06899 |  |  | yes | yes |
